# FAS-TE inh: blocks the thioesterase domain of human fatty acid synthase; P49327; recombinant FAS-TE, OMFH fluorogenic substrate, fluorescence endpoint; inhibition, % at 15 µM; 0.67% of 360,000 active;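 active = compounds whose normalised, plate-corrected inhibition of enzyme fluorescence in the single-dose primary screen is 50% or more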;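 also: 0% = DMSO with enzyme and 100% = substrate without enzyme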
# ADAM10 inh: ADAM10 inhibition, QFRET primary screen; AID 720582; recombinant ADAM10, EDANS/DABCYL FRET peptide cleavage, 3 h; inhibition, % at 7 µM; 0.62% of 370,000 active;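 active = inhibition above a per-campaign cutoff equal to the mean of compounds falling between control-based bounds plus 3 SD, cut at about 20% in these data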;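 also: 0% = DMSO wells while the 100% control is not disclosed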
# GRIN3A LBD mod: NR3A (human) ligand-binding domain modulation | AID 1259313 | NR3A LBD differential scanning fluorimetry, Tm shift; 0% = protein alone, 100% = glycine-bound protein | Tm shift relative to glycine control, % at 25 µM | 2.5% of 340,000 active;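 active = melting temperature shift of at least 10% of the positive control shift, at one fixed dose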
# ADAM17 inh: inhibits human ADAM17; recombinant ADAM17, EDANS/DABCYL FRET peptide cleavage; 0.83% of 370,000 active; inhibition, % at 6.95 µM;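 active = inhibition above the mean of compounds lying between control limits plus 3 SD, set per campaign, cut at about 8.5% in these data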;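 also: 0% = DMSO-only wells as the low control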
# proKLK7 act: activators of human kallikrein-7 zymogen. P49862. purified proKLK7, EDANS-DABCYL substrate fluorescence; 100% is mature enzyme control, 0% vehicle. activation, % at 7 µM. 0.9% of 370,000 active. AID 652039;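 active = activation above the mean of all tested compounds plus 3 SD, computed per campaign excluding outliers beyond control limits, cut at about 13% in these data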
# ADAM10 confirm: confirmation of inhibitors of human ADAM10; AID 743208; inhibition, % at 6.95 µM; shares compounds with ADAM10 inh; ADAM10 QFRET peptide cleavage, EDANS fluorescence; 1% of 2,100 active;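 active = inhibition above about 20% chosen separately for each screening run, limit read from the data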;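 also: 0% = DMSO wells and 100% = marimastat wells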
# ADAM17 counter: ADAM17 inhibition, counter-screen for ADAM10 exosite hits; inhibition, % at 6.95 µM; ADAM17 QFRET peptide cleavage, EDANS fluorescence; AID 743214; shares compounds with ADAM10 inh; 0.5% of 2,100 active;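 active = mean triplicate inhibition above the solvent-only control wells' mean plus 3 SD, cut at about 12% in these data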;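 also: 0% = DMSO wells and 100% = marimastat wells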
# * hit, by the source's call; i = inactive; . = no result given. Compounds with a hit are over-represented: about 4.6% of the library has one in this group of screens.
SMILES,FAS-TE inh,ADAM10 inh,GRIN3A LBD mod,ADAM17 inh,proKLK7 act,ADAM10 confirm,ADAM17 counter
COC(=O)C1=C(C)N(Cc2cccc(C(F)(F)F)c2)C(=NCc2ccc3c(c2)OCO3)NC1c1cccc(C(F)(F)F)c1 (stereo not given),.,-0.2,.,-1.9,-0.2,.,.
O=C(NCc1ccncc1)Nc1cccc(Cl)c1,-1.9,10.5,1.2,3.2,0.3,.,.
CCOc1ccc(S(=O)(=O)n2cnc3ccccc32)cc1,-2.8,64.0*,0.0,-1.0,0.1,2.8,0.2
COc1ccccc1/C=N/NC(=O)c1cc2c(ccc3ccccc32)o1,18.7,-33.7,-0.9,-4.5,-5.7,.,.
O=C(COC(=O)c1ccc(F)cc1Cl)NC1CCCCCCC1,14.0,2.9,-1.0,-1.6,-0.1,.,.
COC(=O)[C@]12C[C@H](CC(=O)N3CCCCC3)C(=O)N(CCc3ccc(OC)c(OC)c3)C1=C[C@H](C(C)(C)C)O[C@@H]2C,.,-5.2,.,-2.0,-0.3,.,.
O=C1CC(c2ccccc2Oc2cccc(Cl)c2)C(n2cncn2)C(=O)C1C1NCCc2ccccc21 (stereo not given),-0.3,23.3*,1.1,0.4,-0.1,-0.5,-0.6
CC1CCCCC1NC(=O)C1CC(=O)N(Cc2ccccc2)C1 (stereo not given),-3.7,53.7*,2.2,-6.3,-0.4,-0.5,0.6
CCn1c(SCC(=O)Nc2ccc(C(=O)OC)cc2)nnc1-c1cccc(Cl)c1,.,4.3,.,3.6,0.1,.,.
CC(=O)C1(O)CCC2C3CCC4CC(O)CCC4(C)C3C(=O)CC21C (stereo not given),-4.3,-3.1,-1.1,-3.5,-1.4,.,.
C[C@H]1CCC[C@@]2(O[C@@H](CCO)C[C@H](O)[C@H]2O)O1,-12.9,83.3*,0.5,-7.7,-0.7,0.5,0.0
Cn1c(=O)[nH]c(=O)c2c1nc1n2CCN1Cc1ccccc1,-6.3,-2.1,0.4,-1.4,-0.8,.,.
Cc1cccc(OCCNC(=O)c2ccc(Oc3ccc(C(F)(F)F)cc3[N+](=O)[O-])cc2)c1,19.8,25.6*,-7.2,0.0,0.5,6.8,1.7
CC(C)(C)NC(=O)c1ccc(COCC(F)(F)F)o1,-8.1,-11.2,0.4,0.8,0.0,.,.
O=C(Nc1cccc(C(F)(F)F)c1)C1Cc2c(-c3ccccc3)ccnc2O1 (stereo not given),23.4,21.7*,.,6.5,0.0,4.8,1.3
CCCCCCCCN1C(=O)[C@@H](CC(=O)N2CCC(c3ccccc3)CC2)C[C@@]2(C(=O)OC)C1=C[C@H](C(C)C)O[C@@H]2C1CC1,.,2.4,.,-2.1,0.1,.,.
C=CCN(Cc1ccc2c(c1)OCO2)C(C#CC1CC1)C(C)C (stereo not given),.,-4.4,.,-4.2,-0.1,.,.
CC(Nc1nc(-c2ccc(F)cc2)cs1)c1nc2cc(Cl)c(N3CCCCC3)cc2n1CCCO (stereo not given),9.7,42.2*,2.4,3.6,0.6,4.0,2.1
Cc1ccc2c(c1)N(C(=O)CCC(=O)N1CCN(c3ccccc3)CC1)CCO2,2.2,-10.7,0.3,0.8,0.0,.,.
CC(=O)c1c(C)nc2sc3c(=N)n(N)cnc3c2c1-c1ccc(Cl)cc1,-2.4,20.8*,-6.7,0.9,-0.7,2.5,0.7
Cc1ccc(CNC(=O)OC(C)(C)C)c(/C=C/S(=O)(=O)NCc2ccc(F)cc2)c1,.,2.3,.,3.5,-0.2,.,.
Nc1[nH]c(C(=O)c2ccccc2)c(-c2ccccc2C(F)(F)F)c1C(=O)c1c[nH]c2ccccc12,.,2.8,.,3.6,-0.8,.,.
N#Cc1c(NC(=O)CSc2ccccn2)oc(-c2ccccc2)c1-c1ccccc1,20.8,5.6,-1.6,-2.9,2.5,.,.
CN(Cc1ccccc1)C(=O)c1[nH]cnc1C(=O)N[C@@H](Cc1ccccc1)C(=O)OC(C)(C)C,-2.4,22.9*,0.6,8.1,0.4,0.3,0.7
COC(=O)c1sc2ccccc2c1-n1cccc1C(=O)C(=O)Nc1ccc(OC)cc1,30.1,21.9*,1.4,8.3,-3.1,4.6,2.5
SMILES,FAS-TE inh,ADAM10 inh,GRIN3A LBD mod,ADAM17 inh,proKLK7 act,ADAM10 confirm,ADAM17 counter
COc1cc(C2C3C(=O)N(Cc4ccccc4)C(=O)C3ON2c2ccccc2)cc(OC)c1OC (stereo not given),24.5,11.2,8.7,6.7,0.7,.,.
Cc1ccccc1C(=O)NNC(=S)Nc1cccc(C(F)(F)F)c1,-6.0,25.1*,-8.1,8.7*,-0.1,3.8,1.3
C[C@H]1C2CC(OC(=O)Nc3cccc(F)c3)C(C2)[C@H]2CCCCN21 (stereo not given in full),.,-8.2,.,-6.4,-0.4,.,.
CCc1nnc(NC(=O)CSc2ccc(-c3ccc(-n4cccn4)cc3)nn2)s1,-7.8,53.9*,34.6*,-3.0,-0.1,-0.2,0.5
COc1ccc(/C=N/Nc2ccc(C(F)(F)F)cc2[N+](=O)[O-])cc1O,-0.3,0.3,2.7,2.8,-0.8,.,.
CN1CCCCC(NC(=O)c2ccc(C#N)cc2)C1=O (stereo not given),.,-3.2,.,-1.6,0.2,.,.
FC(F)(F)c1cc(CCN2C(=S)NC[C@@H]2Cc2ccccc2)cc(C(F)(F)F)c1,-26.8,26.5*,13.2*,8.1,0.3,12.4,3.8
CCCCOc1cccc(C(=O)Nc2ccc(S(=O)(=O)Nc3nnc(CC)s3)cc2)c1,22.5,21.3*,-1.3,1.3,0.4,0.8,0.3
O=C(CSc1nnc(-c2ccc3c(c2)OCO3)n1-c1ccccc1)c1ccc(Cl)cc1,-1.7,3.5,3.4,4.4,0.3,.,.
COc1ccccc1-n1c(SCC(=O)c2ccc(O)cc2O)nc2cc([N+](=O)[O-])ccc21,24.8,25.7*,29.9*,7.9,0.4,9.1,2.7
Cc1cc(Nc2ccccc2)n(-c2nc3ccccc3[nH]2)n1,23.5,20.9*,3.2,5.0,0.9,8.9,3.2
CC(C)OCCCNC(=O)CN1CCN(Cc2ccc(Cl)cc2)C1=O,-0.4,9.2,-1.8,-3.3,0.8,.,.
CN(CC(=O)Nc1cc(Cl)cc(Cl)c1)Cc1cccs1,23.8,22.3*,-7.1,0.9,0.1,7.5,2.4
CN(CC(=O)Nc1ccc(Cl)c(C(F)(F)F)c1)C(=O)Cc1c[nH]c2ccccc12,22.0,25.1*,12.1*,-4.1,0.0,1.4,0.1
C=CCN(C(=O)Cn1c(C(=O)OC)cc2oc(C)cc21)c1ccccc1,2.3,82.5*,-1.3,-0.5,0.8,3.5,0.8
N#C/C(=N\Nc1ccc([N+](=O)[O-])cc1)C(N)=S,22.8,19.9*,9.1,7.6,0.6,1.2,0.2

# Compound activity: PubChem, several laboratories
